Rows were chosen to be rich in hits. Some 4.8% of all compounds tested hit in one or more screens of this group.
hcDAF-12 act = activates DAF-12 receptor from parasite H. contortus. HEK293 hcDAF-12 lit1-tk-luc reporter, luminescence; 0% DMSO, 100% Δ7-dafachronic acid. 1.4% of 370,000 active. activation, % at 6.8 µM. AID 652067;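 active = activation above the mean of all tested compounds plus 3 SD, cut at about 5.5% in these data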;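 note: 100% = response to 3 µM Δ7-dafachronic acid high control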
hgDAF-12 ag = hgDAF-12 agonism, primary luciferase screen; AID 687014; HEK293 GAL4-hgDAF12 UAS-luciferase reporter, agonist luminescence; normalized to butyrate control; activation, % at 6.8 µM; 1.8% of 370,000 active;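 active = activation above a cutoff set at the mean of all screened compounds plus 3 SD, cut at about 10% in these data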;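 note: 0% = DMSO wells and 100% = sodium butyrate wells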
DAX1 inh-1 = inhibits human nuclear receptor DAX1; P51843; HEK293 Gal4-DAX1 luciferase reporter, luminescence; inhibition, % at 6.75 µM; 0.99% of 340,000 active; AID 504766;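 active = inhibition above the mean over all tested compounds plus 3 SD, cut at about 4.2% in these data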;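 note: 0% = DAX1-transfected cells with DMSO and 100% = empty-vector control cells with DMSO; inhibition shows as a rise in luminescence from relieved DAX1 repression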
Target sequence (P51843 207-470 limits assumed): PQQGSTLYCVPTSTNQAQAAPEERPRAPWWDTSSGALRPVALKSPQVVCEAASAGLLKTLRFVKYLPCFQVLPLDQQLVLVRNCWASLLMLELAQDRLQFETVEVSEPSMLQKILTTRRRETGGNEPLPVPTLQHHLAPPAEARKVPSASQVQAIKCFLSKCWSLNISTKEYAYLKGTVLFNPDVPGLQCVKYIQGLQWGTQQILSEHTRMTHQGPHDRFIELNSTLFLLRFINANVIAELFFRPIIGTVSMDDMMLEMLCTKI
SMARCA2 activ = activators of SMARCA2 function; MG213 cells, MMTV-luciferase reporter, dexamethasone, overnight; activation, % at 9.1 µM; 1% of 370,000 active; in the data active = activation above about 7.8%;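 note: 0% = vehicle wells and 100% = reference activator wells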
DAX1 inh-2 = DAX1 (NR0B1) inhibition, primary screen; 1.1% of 370,000 active; AID 652010; inhibition, % at 6.8 µM; HEK293T StAR-luciferase reporter, SF-1/DAX-1 repression relief;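 active = inhibition above the mean over all tested compounds plus 3 SD, cut at about 3.6% in these data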;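 note: 0% = DAX-1 cells with DMSO and 100% = cells lacking DAX-1 with DMSO; higher inhibition means more luminescence from relief of DAX-1 repression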
ssDAF-12 act = activators of S. stercoralis DAF-12 nuclear receptor; HEK293 ssDAF-12/GRIP1 lit1-tk-luc reporter, luminescence; % of 3 µM dafachronic acid response; activation, % at 6.8 µM; 1% of 370,000 active;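 active = activation above the mean over all tested compounds plus 3 SD, cut at about 0.9% in these data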;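 note: 0% = DMSO-only wells and 100% = 3 µM delta7-dafachronic acid wells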
Numbers without * were called inactive; nt = not tested or not shown.

SMILES	hcDAF-12 act	hgDAF-12 ag	DAX1 inh-1	SMARCA2 activ	DAX1 inh-2	ssDAF-12 act
CC(=O)N1N=C(c2ccc(C)cc2)CC1c1ccc2c(c1)OCO2 (stereo unspecified)	6.1*	9.4	3.0	4.4	1.4	-0.4
N#C/C(=C/c1ccc(N2CCCCC2)o1)c1cccc(F)c1	-0.8	-4.2	0.7	3.3	4.4*	0.0
COC1=C[C@H](C(=O)NCCOC(C)=O)[C@H](C)[C@@H](c2ccccc2)CC1=O	-0.1	-1.4	nt	-3.9	-0.7	-0.8
CCOC(=O)C1=CCN(S(=O)(=O)c2ccc(Cl)cc2)C1c1cccc(Br)c1 (stereo unspecified)	-1.9	-2.4	nt	-2.9	-0.8	-1.2
COCc1cn(-c2ccc3c(c2)[C@]2(CC(=O)N(C)C2c2ccccc2)C(=O)N3CC(C)C)nn1 (stereo partly specified)	2.2	-2.2	nt	1.6	-0.1	0.1
Cc1ccc(C(=O)Nc2ncc(Cc3ccc(F)cc3)s2)o1	4.8	7.1	1.9	7.9*	4.2*	0.4
Cc1occc1C(=O)Nc1cccc(C(=O)O)c1	1.8	3.4	0.8	7.2	1.2	0.2
O=C(COc1ccc(Br)cc1)Nc1ccccc1N1CCCC1	1.4	1.8	2.1	2.1	-0.2	1.4*
CC(=O)Nc1cc2c(cc1Cl)-c1ccccc1C2	3.7	9.3	3.0	3.9	2.9	0.3
COC/C=C/C1=CC2=CC(=O)C(C)(OC(=O)c3cnc4ccccc4n3)C(=O)C2=CN1CCCCO (stereo unspecified)	-0.4	-0.6	4.2*	-1.0	0.2	-1.2
Cc1cc2nc(-c3ccc(Cl)cc3)c(CC(C)(C)C)n2c(C)c1Br	1.6	4.2	nt	3.7	-2.1	0.5
O=C(N/N=C/c1ccc(O)cc1)c1cccc(C(F)(F)F)c1	1.8	0.9	-1.1	-2.3	0.0	-0.8
COC(=O)[C@]12C[C@H](CC(=O)NCc3ccccc3)C(=O)N(Cc3ccccc3)C1=C[C@H](C(C)(C)C)O[C@@H]2C	-0.1	0.3	nt	-2.3	-0.6	-1.1
O=C1CCCC2=C1C1(CCCC1)N=C(Nc1nc3cc(Br)ccc3o1)N2	-1.8	-2.9	nt	nt	nt	-2.2
CCc1ccccc1NNC(=O)c1cc(C)on1	0.0	0.9	0.5	-3.0	-0.2	-0.6
COc1cccc(C2NC(=S)N(Cc3ccc(Br)cc3)C(C)=C2C(C)=O)c1 (stereo unspecified)	-1.0	-3.0	nt	-1.1	-1.0	-0.8
O=C(O)c1cccc(NC(=O)c2cccc(S(=O)(=O)N3CCc4ccccc43)c2)c1	-2.0	-1.8	4.6*	-2.0	-1.1	-0.7
CCOC(=O)CSC1=C(C#N)C(c2ccccc2OCC)C(C#N)C(=O)N1 (stereo unspecified)	-1.6	1.3	4.2*	0.2	1.0	-0.7
CC(=O)Nc1ccccc1C(=O)C(=O)Nc1ccc(C)c(F)c1	3.6	7.4	1.2	5.1	1.9	-0.7
Cc1ccc(NC(=O)N2CCCCCC2)cc1	5.5	4.6	1.7	1.8	3.9*	-0.7
CC1(C)SC(=S)N(/N=C/c2cccnc2)C1N(O)C(=O)Nc1ccccc1 (stereo unspecified)	0.3	-0.7	6.2*	-3.3	-0.5	-0.3
Cc1ccc(Cl)cc1N(CC(=O)Nc1cccc(N(C)S(C)(=O)=O)c1)S(C)(=O)=O	4.0	2.1	0.4	-1.0	-0.6	1.1*
O=C1OCC2=C1C(c1ccccc1)CC(=O)N2c1ccc(F)cc1 (stereo unspecified)	-1.0	11.7*	0.5	-5.3	1.1	-1.4
C[C@H]1COc2cccc(NCCO)c2S(=O)(=O)N1	1.3	0.6	nt	-4.2	1.4	-0.8
CCN1C(=O)/C(=C/C=C2/Sc3ccccc3N2CCO)SC1=S	-0.3	-0.7	0.0	0.5	1.8	-1.2
SMILES	hcDAF-12 act	hgDAF-12 ag	DAX1 inh-1	SMARCA2 activ	DAX1 inh-2	ssDAF-12 act
Cc1ccc(N/C(=C\C(=O)c2ccccc2)C(=O)O)cc1	3.0	10.5*	1.4	2.1	4.3*	1.1*
O=C(Nc1cc(-c2ccccc2)[nH]n1)c1ccc(Cl)cc1	5.1	9.8	3.4	-2.7	1.4	1.7*
O=C(CSc1nnc(-c2cccnc2)n1Cc1ccco1)Nc1ccc(F)cc1Cl	-1.9	-4.0	nt	-3.7	-0.9	-1.9
CCOc1cc(C(=O)N(C)CC(=O)Nc2cccc(F)c2)ccc1OCC(=O)N1CCCCC1	3.6	2.6	-1.4	-1.0	-0.9	1.3*
CC(C)=C(C#N)c1nc2ccccc2s1	2.5	3.5	5.4*	2.9	0.8	-0.2
COc1ccc(/C=N/Nc2ccc(C(=O)O)cc2)cc1Br	3.9	3.8	-2.2	7.6	4.0*	-0.6
COc1ccc(C#Cc2c(-c3ccccc3OC)oc3ccccc23)cc1	-1.1	1.2	nt	-1.8	-0.5	-1.1
Cc1ccc(C(=O)NCc2cccs2)cc1S(=O)(=O)N1CCCCC1	-0.8	-0.5	-0.8	-3.2	-0.2	1.2*
O[C@H]1C[C@H](c2ccccc2)N(CC2CCCCC2)C[C@@H]1n1cc(C2CC2)nn1	0.9	5.4	0.1	1.2	3.7*	-0.1
Cc1occc1C(=O)Nc1ccccc1NC(=O)c1ccoc1C	1.6	-1.7	-0.5	-2.2	-0.4	-0.7
CCCN(CCC)CCCNC(=O)c1cc2c(=O)n(CC)c3ccccc3c2s1	0.7	0.3	7.3*	5.7	1.8	-1.1
CC(=O)Nc1ccc(-c2cn3ccsc3n2)cc1	2.2	11.6*	0.1	3.9	0.6	0.1
O=C(/C=C/c1ccc(Br)cc1)N1CCN(c2cccc(C(F)(F)F)c2)CC1	6.4*	-2.3	-1.0	-4.1	1.7	-1.0
CCCSc1nnc(NC(=O)c2ccco2)s1	2.0	4.9	6.1*	-2.0	2.8	-0.7
O=C(Nc1ccc2c(c1)CCC2)c1c(F)cccc1Cl	3.5	10.3	1.1	6.0	2.2	-0.2
O=C(CCn1c(=S)oc2ccccc21)NC1CCCCC1	0.1	2.7	4.2	-4.1	0.0	5.3*
O=C(c1ccco1)N1CCN(C(=O)c2ccco2)CC1	-2.1	0.0	nt	-3.2	1.1	-0.8
CCN(Cc1cc(=O)[nH]c2ccccc12)C(=O)c1ccc(C)cc1	2.0	0.8	1.4	5.1	1.1	1.8*
CCCCN=Cc1sc2ccc(OCC)cc2c1O	0.1	3.5	0.0	1.1	-0.3	-1.0
COC(=O)[C@@H](Cc1c[nH]c2ccccc12)NC(=O)CCC(=O)c1ccc(F)cc1	5.6*	-0.2	0.1	-2.5	-0.2	-0.4
COC(=O)c1ccc(NC(=O)c2ccc(OC(C)=O)c(OC)c2)cc1	3.2	9.3	-1.1	2.0	4.0*	-1.6
COc1ccc(C2C(C(=O)NCCN(C)C)c3ccccc3C(=O)N2C)cc1OC (stereo unspecified)	-1.1	1.1	4.6*	-0.6	-1.5	-1.2
COc1ccc(C2Nc3ccccc3C(=O)N2Cc2cccnc2)cc1COc1c(C)cccc1C (stereo unspecified)	-2.2	-1.9	nt	nt	nt	-1.5

Source: PubChem BioAssay
